# Measurements published in the supplement of paper PMC10849652.
# The full data set covers some 8,800 targets. This sample favours those with a hit. About 0.5% of all pairs of compound and target were hits. Unmarked numbers belong to inactive results.
# Experiments:
# Experiment in all cases: log2 fold change, soluble protein after heating vs DMSO (PISA); higher = thermal stabilisation; K562 lysate, 10 uM; active = over 0.2 and 3.5 SD of the protein, either way, in both replicates (recomputed)
# nilotinib = compound: Cc1cn(-c2cc(NC(=O)c3ccc(C)c(Nc4nccc(-c5cccnc5)n4)c3)cc(C(F)(F)F)c2)cn1 [nilotinib]
# How it was run: (§1)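 A 30 min treatment with 10 μM compound was applied to crude K562 extract at 1 mg/mL protein in PBS pH 7.4 with 1 mM MgCl2. Heating for 3 min spanned 48°C-58°C, after which aliquots were pooled, adjusted to 0.5% NP-40 at 4°C and spun at 21,000xg for 90 min. TMTpro 16plex LC-MS/MS of the supernatant, with channel sums equalised, gave values recorded as log-two fold change in thermal stability against solvent controls, from duplicates.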
# [1] = compound: Cc1nc(Nc2n[nH]c3c2CN(C(=O)N[C@H](CN(C)C)c2ccccc2)C3(C)C)c2sccc2n1
# How it was run: as §1
# dasatinib = compound: Cc1nc(Nc2ncc(C(=O)Nc3c(C)cccc3Cl)s2)cc(N2CCN(CCO)CC2)n1 [dasatinib]
# How it was run: as §1
# [2] = compound: Cc1ncc(-c2ccnc(Nc3ccc(S(C)(=O)=O)cc3)n2)n1C(C)C
# How it was run: as §1
# [3] = compound: Cn1cc(-c2ccc3c(c2)CCN3C(=O)Cc2cccc(C(F)(F)F)c2)c2c(N)ncnc21
# How it was run: as §1
# quisinostat = compound: Cn1cc(CNCC2CCN(c3ncc(C(=O)NO)cn3)CC2)c2ccccc21 [quisinostat]
# How it was run: as §1
# tipifarnib = compound: Cn1cncc1[C@@](N)(c1ccc(Cl)cc1)c1ccc2c(c1)c(-c1cccc(Cl)c1)cc(=O)n2C [tipifarnib]
# How it was run: as §1
# [4] = compound: NC(=O)Nc1cc(-c2cccc(F)c2)sc1C(=O)N[C@H]1CCCNC1
# How it was run: as §1
# [5] = compound: NC(=O)c1cnc(N[C@@H]2CCCC[C@@H]2N)nc1Nc1cccc(-n2nccn2)c1
# How it was run: as §1
# [6] = compound: NC1(c2ccc(-c3nc4ccn5c(=O)[nH]nc5c4cc3-c3ccccc3)cc2)CCC1
# How it was run: as §1
# [7] = compound: NCC(=O)Nc1ccc(-n2nc(C(F)(F)F)cc2-c2ccc3c(ccc4ccccc43)c2)cc1
# How it was run: as §1
# vorinostat = compound: O=C(CCCCCCC(=O)Nc1ccccc1)NO [vorinostat]
# How it was run: as §1
# silmitasertib = compound: O=C(O)c1ccc2c(c1)nc(Nc1cccc(Cl)c1)c1ccncc12 [silmitasertib]
# How it was run: as §1
# [8] = compound: O=C1NC(=O)C(c2cnc3ccccn23)=C1c1cn2c3c(cc(F)cc13)CN(C(=O)N1CCCCC1)CC2
# How it was run: as §1
# entospletinib = compound: c1cn2cc(-c3ccc4cn[nH]c4c3)nc(Nc3ccc(N4CCOCC4)cc3)c2n1 [entospletinib]
# How it was run: as §1
# Sequence of UniProt Q9BUF5 (Q9BUF5 whole entry, looked up): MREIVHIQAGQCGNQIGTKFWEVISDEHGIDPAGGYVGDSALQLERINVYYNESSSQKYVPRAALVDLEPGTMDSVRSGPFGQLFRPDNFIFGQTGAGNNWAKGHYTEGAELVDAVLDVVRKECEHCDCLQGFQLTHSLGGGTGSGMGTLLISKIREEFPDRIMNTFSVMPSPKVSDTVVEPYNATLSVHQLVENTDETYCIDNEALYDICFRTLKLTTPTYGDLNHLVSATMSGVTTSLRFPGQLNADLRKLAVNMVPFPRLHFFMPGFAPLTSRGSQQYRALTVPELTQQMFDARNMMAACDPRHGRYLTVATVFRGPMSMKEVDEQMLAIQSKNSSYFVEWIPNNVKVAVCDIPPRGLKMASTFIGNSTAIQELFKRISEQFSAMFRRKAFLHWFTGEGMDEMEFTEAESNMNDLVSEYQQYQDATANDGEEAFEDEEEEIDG
# Sequence of UniProt Q9BUB7 (Q9BUB7 whole entry, looked up): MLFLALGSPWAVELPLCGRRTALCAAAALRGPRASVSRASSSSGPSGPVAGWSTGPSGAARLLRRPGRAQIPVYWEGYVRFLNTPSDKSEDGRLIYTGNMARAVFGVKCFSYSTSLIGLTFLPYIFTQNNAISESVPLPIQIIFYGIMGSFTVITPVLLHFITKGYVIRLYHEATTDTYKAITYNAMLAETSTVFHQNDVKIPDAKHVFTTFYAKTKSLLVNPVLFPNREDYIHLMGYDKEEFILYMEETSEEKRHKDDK
# Sequence of UniProt P67936 (P67936 whole entry, looked up): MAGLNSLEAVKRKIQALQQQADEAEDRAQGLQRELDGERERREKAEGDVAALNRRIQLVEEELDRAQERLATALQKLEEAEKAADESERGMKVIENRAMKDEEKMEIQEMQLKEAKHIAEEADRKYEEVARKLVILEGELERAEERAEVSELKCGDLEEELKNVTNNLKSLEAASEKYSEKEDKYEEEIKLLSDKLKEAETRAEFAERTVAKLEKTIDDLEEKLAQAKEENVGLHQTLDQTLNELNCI
# Sequence of UniProt P43897 (P43897 whole entry, looked up): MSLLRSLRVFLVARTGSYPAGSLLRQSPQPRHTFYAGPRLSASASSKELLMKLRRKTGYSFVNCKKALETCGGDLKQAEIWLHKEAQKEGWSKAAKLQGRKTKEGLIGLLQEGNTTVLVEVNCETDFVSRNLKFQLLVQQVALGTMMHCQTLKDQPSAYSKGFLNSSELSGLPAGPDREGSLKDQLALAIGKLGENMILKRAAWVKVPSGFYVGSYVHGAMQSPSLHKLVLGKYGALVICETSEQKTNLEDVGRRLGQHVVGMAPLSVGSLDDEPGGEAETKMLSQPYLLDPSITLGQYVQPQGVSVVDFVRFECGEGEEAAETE
# Sequence of UniProt Q8NG68 (Q8NG68 whole entry, looked up): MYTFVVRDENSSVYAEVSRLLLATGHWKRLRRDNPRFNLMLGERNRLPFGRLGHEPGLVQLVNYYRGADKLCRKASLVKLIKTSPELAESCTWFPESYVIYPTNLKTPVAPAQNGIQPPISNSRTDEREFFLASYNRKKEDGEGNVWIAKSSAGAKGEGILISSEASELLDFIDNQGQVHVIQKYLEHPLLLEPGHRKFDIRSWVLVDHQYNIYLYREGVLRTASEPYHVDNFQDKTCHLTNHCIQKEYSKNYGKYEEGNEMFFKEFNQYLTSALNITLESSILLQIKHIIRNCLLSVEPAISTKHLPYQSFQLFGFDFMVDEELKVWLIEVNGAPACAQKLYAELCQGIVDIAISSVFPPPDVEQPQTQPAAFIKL
# Sequence of UniProt P04183 (P04183 whole entry, looked up): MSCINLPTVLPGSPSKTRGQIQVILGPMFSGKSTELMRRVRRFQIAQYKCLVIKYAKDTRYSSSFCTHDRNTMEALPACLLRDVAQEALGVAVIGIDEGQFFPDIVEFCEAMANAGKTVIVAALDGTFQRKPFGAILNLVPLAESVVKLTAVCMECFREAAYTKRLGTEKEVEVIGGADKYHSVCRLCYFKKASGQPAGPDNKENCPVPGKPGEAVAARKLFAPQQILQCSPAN
# Sequence of UniProt Q9NZ01 (Q9NZ01 whole entry, looked up): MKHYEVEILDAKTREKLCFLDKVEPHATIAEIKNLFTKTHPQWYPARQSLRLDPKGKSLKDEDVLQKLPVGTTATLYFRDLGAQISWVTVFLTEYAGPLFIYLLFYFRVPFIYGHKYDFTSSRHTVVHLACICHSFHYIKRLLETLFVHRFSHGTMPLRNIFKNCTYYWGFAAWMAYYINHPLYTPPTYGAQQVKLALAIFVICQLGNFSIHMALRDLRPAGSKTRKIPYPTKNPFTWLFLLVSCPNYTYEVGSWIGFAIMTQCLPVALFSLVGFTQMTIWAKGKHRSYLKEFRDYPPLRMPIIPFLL
# Sequence of UniProt Q9NUQ7 (Q9NUQ7 whole entry, looked up): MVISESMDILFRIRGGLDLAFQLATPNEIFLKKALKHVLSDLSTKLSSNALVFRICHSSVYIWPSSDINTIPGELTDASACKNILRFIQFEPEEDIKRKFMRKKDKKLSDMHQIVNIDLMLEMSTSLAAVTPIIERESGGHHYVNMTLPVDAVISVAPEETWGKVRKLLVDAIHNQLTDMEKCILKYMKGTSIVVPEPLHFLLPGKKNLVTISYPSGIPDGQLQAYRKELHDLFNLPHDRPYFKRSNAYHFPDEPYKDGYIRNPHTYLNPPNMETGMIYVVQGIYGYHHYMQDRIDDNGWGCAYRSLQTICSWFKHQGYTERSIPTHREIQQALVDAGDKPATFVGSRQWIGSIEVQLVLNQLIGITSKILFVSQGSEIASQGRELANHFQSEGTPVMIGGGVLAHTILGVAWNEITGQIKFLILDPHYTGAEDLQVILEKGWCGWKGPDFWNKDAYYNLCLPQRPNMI
# Sequence of UniProt Q12788 (Q12788 whole entry, looked up): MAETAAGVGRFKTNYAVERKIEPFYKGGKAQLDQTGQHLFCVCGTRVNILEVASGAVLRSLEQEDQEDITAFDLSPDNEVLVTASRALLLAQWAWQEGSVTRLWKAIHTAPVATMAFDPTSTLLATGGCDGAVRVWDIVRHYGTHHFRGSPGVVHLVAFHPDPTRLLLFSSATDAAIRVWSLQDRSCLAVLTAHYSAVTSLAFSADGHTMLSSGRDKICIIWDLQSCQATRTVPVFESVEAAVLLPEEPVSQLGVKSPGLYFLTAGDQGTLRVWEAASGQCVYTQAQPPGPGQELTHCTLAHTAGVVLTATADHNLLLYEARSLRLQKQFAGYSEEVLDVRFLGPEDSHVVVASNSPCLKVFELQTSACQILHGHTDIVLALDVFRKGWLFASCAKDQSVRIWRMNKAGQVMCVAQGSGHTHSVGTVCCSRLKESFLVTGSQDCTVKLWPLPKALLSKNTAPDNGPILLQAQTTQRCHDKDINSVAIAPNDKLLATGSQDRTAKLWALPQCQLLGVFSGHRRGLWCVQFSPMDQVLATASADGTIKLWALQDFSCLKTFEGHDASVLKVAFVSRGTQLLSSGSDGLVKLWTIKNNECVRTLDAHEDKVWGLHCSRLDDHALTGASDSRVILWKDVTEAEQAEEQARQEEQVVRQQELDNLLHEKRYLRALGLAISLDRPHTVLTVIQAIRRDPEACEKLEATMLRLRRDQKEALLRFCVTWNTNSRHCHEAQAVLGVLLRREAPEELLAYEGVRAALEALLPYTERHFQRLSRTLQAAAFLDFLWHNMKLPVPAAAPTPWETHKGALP
# Sequence of UniProt Q9BQE3 (Q9BQE3 whole entry, looked up): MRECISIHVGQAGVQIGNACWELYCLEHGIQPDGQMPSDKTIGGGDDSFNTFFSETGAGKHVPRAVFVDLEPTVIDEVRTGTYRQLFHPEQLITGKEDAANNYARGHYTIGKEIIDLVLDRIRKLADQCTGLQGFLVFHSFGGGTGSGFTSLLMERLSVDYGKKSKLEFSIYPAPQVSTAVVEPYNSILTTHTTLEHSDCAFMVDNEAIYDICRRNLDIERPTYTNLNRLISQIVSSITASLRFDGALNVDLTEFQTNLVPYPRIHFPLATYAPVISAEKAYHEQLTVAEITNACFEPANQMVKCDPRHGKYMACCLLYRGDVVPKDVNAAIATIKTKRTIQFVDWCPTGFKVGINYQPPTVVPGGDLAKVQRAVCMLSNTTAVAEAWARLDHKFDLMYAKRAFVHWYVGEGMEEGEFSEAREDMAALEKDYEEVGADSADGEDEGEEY
# Sequence of UniProt P51668 (P51668 whole entry, looked up): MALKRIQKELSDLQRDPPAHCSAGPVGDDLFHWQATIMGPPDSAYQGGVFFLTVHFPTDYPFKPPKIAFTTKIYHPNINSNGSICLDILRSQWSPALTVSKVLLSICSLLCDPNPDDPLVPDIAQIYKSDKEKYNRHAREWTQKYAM
# Sequence of UniProt Q15813 (Q15813 whole entry, looked up): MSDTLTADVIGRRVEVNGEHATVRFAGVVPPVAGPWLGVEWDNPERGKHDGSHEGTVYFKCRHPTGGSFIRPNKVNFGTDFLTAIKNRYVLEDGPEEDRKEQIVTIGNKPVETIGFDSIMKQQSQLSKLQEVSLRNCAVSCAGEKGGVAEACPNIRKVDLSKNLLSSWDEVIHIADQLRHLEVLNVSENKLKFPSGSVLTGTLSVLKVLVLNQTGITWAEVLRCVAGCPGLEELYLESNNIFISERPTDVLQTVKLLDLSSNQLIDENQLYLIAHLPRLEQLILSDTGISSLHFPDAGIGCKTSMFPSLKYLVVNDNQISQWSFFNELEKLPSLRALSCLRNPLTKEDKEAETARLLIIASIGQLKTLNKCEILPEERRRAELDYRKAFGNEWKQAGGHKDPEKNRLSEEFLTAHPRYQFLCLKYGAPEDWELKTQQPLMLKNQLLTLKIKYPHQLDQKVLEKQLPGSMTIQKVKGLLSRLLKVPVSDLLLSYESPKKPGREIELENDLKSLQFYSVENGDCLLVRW
# Sequence of UniProt Q5BJF2 (Q5BJF2 whole entry, looked up): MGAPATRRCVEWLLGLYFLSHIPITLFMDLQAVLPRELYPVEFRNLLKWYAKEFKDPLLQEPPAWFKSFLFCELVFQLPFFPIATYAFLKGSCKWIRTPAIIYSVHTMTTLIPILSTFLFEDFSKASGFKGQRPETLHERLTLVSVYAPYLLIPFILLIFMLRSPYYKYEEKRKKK
Target,log2 fold change (nilotinib),log2 fold change [1],log2 fold change (dasatinib),log2 fold change [2],log2 fold change [3],log2 fold change (quisinostat),log2 fold change (tipifarnib),log2 fold change [4],log2 fold change [5],log2 fold change [6],log2 fold change [7],log2 fold change (vorinostat),log2 fold change (silmitasertib),log2 fold change [8],log2 fold change (entospletinib)
TBCE (UniProt Q15813),-0.001,-0.008,-0.012,-0.01,0.049,-0.025,-0.005,0.033,0.015,-0.041,-0.029,-0.27 (active),0.018,-0.025,0.021
TPM4 isoform 2 (UniProt P67936),0.052,-0.048,0.059,0.076,-0.011,0.122,0.024,-0.039,0.029,0.02,0.02,0.082,-0.016,-0.014,0.02
TSFM (UniProt P43897),-0.013,0.021,-0.034,-0.028,0.017,-0.016,0.002,0.002,0.037,-0.026,0.002,-0.261 (active),0.043,0.035,-0.014
TK1 (UniProt P04183),-0.009,0.002,0.004,0.003,-0.009,-0.03,0.015,-0.005,-0.043,-0.003,0.04,-0.028,-0.001,0.014,0.035
UFSP2 (UniProt Q9NUQ7),-0.004,-0.015,0.007,-0.038,-0.002,0.004,-0.001,0.016,0.002,-0.035,-0.029,0.342 (active),0.001,-0.021,-0.012
TECR (UniProt Q9NZ01),-0.06,0.018,-0.062,-0.011,-0.043,-0.024,-0.09,0.041,-0.009,-0.047,-0.031,0.024,0.076,0.032,0.033
TMEM70 (UniProt Q9BUB7),-0.05,-0.046,-0.065,0.023,-0.003,-0.206,-0.007,0.02,0.009,-0.001,-0.081,0.122,0.017,-0.108,0.015
TJP1 isoform 2 (UniProt Q07157),-0.003,0.004,0.036,0.006,-0.013,-0.011,-0.005,-0.019,0.022,-0.041,0.029,0.041,-0.035,-0.023,-0.043
TERF2IP (UniProt Q9NYB0),0.012,0.013,0.018,0.009,0.005,0.024,-0.012,0.011,-0.017,-0.003,0.038,0.072,0.008,0.011,0.011
TRADD (UniProt Q15628),0.009,-0.02,0.065,-0.013,-0.002,-0.018,0.053,0.044,0.01,0.041,0.034,-0.284,0.021,-0.029,0.059
TOX4 (UniProt O94842),-0.056,-0.019,0.001,0.073,0.009,-0.018,-0.02,-0.017,0.017,0.034,-0.021,-0.018,-0.037,-0.025,-0.006
TBL3 (UniProt Q12788),-0.009,0.025,-0.013,0.016,0.011,-0.046,0.008,0.056,-0.032,-0.052,0.015,-0.263 (active),-0.011,-0.001,-0.023
TUBA1C (UniProt Q9BQE3),-0.001,0.021,-0.017,0.006,0.018,-0.038,-0.007,0.014,-0.006,-0.052,0.019,-0.256 (active),0.013,0.006,-0.014
UBIAD1 (UniProt Q9Y5Z9),0.14,-0.014,0.117,0.125,-0.014,0.096,0.04,-0.019,-0.034,-0.027,-0.061,0.042,0.04,0.032,0.058
TUBB4B (UniProt P68371),0.049,-0.05,-0.025,-0.034,-0.005,0.033,-0.001,0.006,-0.019,0.009,0.014,-0.712 (active),0.024,-0.001,0.005
TBC1D8B (UniProt Q0IIM8),0.021,-0.035,0.01,0.015,-0.042,-0.061,0.036,0.034,-0.042,-0.034,0.036,0.147,-0.037,0.011,0.131
TCF3 (UniProt P15923),0.028,-0.118,-0.018,-0.057,-0.139,0.006,-0.245,0.055,-0.019,-0.003,-0.007,-0.141,-0.031,0,-0.03
TPX2 (UniProt Q9ULW0),-0.001,0.007,-0.002,0.002,0,-0.04,-0.007,-0.021,-0.02,-0.004,0.003,-0.498 (active),-0.04,0.009,0.015

Target,log2 fold change (nilotinib),log2 fold change [1],log2 fold change (dasatinib),log2 fold change [2],log2 fold change [3],log2 fold change (quisinostat),log2 fold change (tipifarnib),log2 fold change [4],log2 fold change [5],log2 fold change [6],log2 fold change [7],log2 fold change (vorinostat),log2 fold change (silmitasertib),log2 fold change [8],log2 fold change (entospletinib)
UBXN6 (UniProt Q9BZV1),-0.033,0.042,0.017,-0.065,0.046,0.028,0.016,0.013,0.068,-0.013,0.04,-0.28 (active),0.018,-0.026,-0.009
TYMS (UniProt P04818),0.012,-0.032,-0.023,-0.015,0.01,-0.001,-0.02,0.034,0.015,-0.032,-0.02,-0.231 (active),0.009,-0.005,0.031
TUBA3C (UniProt P0DPH7),-0.009,-0.029,-0.018,-0.001,-0.05,-0.098,-0.025,0.05,0.022,0.005,0,-0.913 (active),0.017,-0.008,-0.007
TCF12 isoform 3 (UniProt Q99081),-0.031,0.016,0,0.052,-0.022,0.02,-0.022,-0.011,-0.032,-0.043,-0.016,-0.263 (active),-0.024,-0.004,0.006
TRMT10A (UniProt Q8TBZ6),0.008,-0.027,-0.07,0.019,0.013,-0.028,0.005,0.01,0.028,-0.01,0.032,0.072,-0.058,-0.063,-0.012
TOPBP1 (UniProt Q92547),0.013,-0.056,0.003,0.006,0.02,-0.018,0.049,-0.002,0.039,-0.007,0.032,-0.387 (active),0.019,-0.074,0.028
UBE2D1 (UniProt P51668),0.259 (active),-0.093,-0.1,-0.064,0.033,0.108,-0.065,-0.06,-0.066,0.029,-0.01,0.088,-0.101,-0.001,0.056
TBK1 (UniProt Q9UHD2),-0.003,0.618 (active),0.029,0.125,0.251,-0.097,-0.026,0.209,0.032,-0.074,-0.04,-0.361,0.189,0.125,0.204
TMEM97 (UniProt Q5BJF2),0.098,0.053,0.018,0.124,-0.005,0.046,0.057,0.011,-0.034,0.023,-0.016,0.152,-0.039,0.071,0.004
TRIP13 (UniProt Q15645),-0.002,-0.031,0.003,0.049,0.046,-0.065,0.007,0.026,0.002,-0.031,0.002,-0.472 (active),0.061,-0.002,0.022
TFCP2 (UniProt Q12800),0.042,0.023,-0.015,0.023,0.02,-0.072,-0.022,0.066,0.066,-0.059,-0.072,-0.465 (active),0.045,0.029,0.051
TTL (UniProt Q8NG68),-0.045,-0.082,-0.049,-0.062,0.056,-0.115,-0.008,0.017,0.018,0.03,-0.027,-0.376 (active),0.021,0.057,0.138
TRAPPC9 isoform 2 (UniProt Q96Q05),0.034,0.005,-0.051,-0.011,0.068,-0.07,0.026,0,-0.011,-0.073,0.005,-0.375 (active),0.046,0,-0.049
TUBB6 (UniProt Q9BUF5),-0.002,-0.023,-0.031,0.006,-0.006,-0.028,0.021,0.022,-0.001,0.004,0.013,-0.558 (active),0.04,0.013,0.004
TMEM87A (UniProt Q8NBN3),-0.009,0.055,-0.007,0.027,0.03,-0.021,0.024,0.003,0.03,0.017,0.001,0.074,0.007,-0.013,0.029
UBE4A isoform 2 (UniProt Q14139),0.023,-0.009,-0.075,-0.022,0.026,-0.018,-0.003,0.054,0.002,0.017,0.007,-0.257 (active),0.019,0.029,0.026
UBP1 (UniProt Q9NZI7),-0.019,-0.039,0.008,0.05,0.002,-0.125,-0.084,0.01,0.008,-0.058,-0.002,-0.182,0.008,-0.01,-0.002
TUBGCP2 isoform 4 (UniProt Q9BSJ2),-0.016,0.012,-0.058,0.012,0.064,-0.091,-0.001,0.037,0,-0.016,0.03,-0.32 (active),0.051,0.046,0.042
